Here are results for five compounds from PubChem BioAssay.

Calls of active or inactive are those of the source. Unless noted, how the calls were made is not given here.

Assay [1] is described as follows: anti-His antibody binders, primary screen, artefact control for SMM control protein annotation, biochemical, small-molecule microarray, 635 nm fluorescence (AID 1128).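 Further: score merges feature fluorescence with signal-to-noise for each printed compound spot.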 As to conditions: anti-His Alexa647 antibody binding, higher = more signal.
For assay [2], the system named is Human papillomavirus type 1a E7 protein (residues 1-88). Nature of the assay: HPV1a E7 small-molecule binders, primary screen, biochemical, small-molecule microarray, residues 1-88, 635 nm (AID 1129). As to conditions: small-molecule microarray binding, fluorescence 635 nm; higher = more signal.
Assay [3] addresses Focal adhesion kinase 1 (Homo sapiens) (UniProt Q05397). The experiment in a line: small-molecule microarray binders of FAK, primary screen, biochemical, 635/667 nm fluorescence, BSA, DTT (AID 1130).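 Further: composite of spot emission at 667 nm and signal to noise over triplicate slides.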 As to conditions: PTK2 binding, 635 nm fluorescence, higher = more signal.
Assay [4] deals with Fibrinogen (Alexa647-labelled). Nature of the assay: fibrinogen binders on compound microarrays, profiling panel, artefact control for SMM control-protein annotation, biochemical, small-molecule microarray, 635/667 nm fluorescence (AID 1131).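 Further: z-score merges 667 nm fluorescence with per-spot signal-to-noise over triplicate slides.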 As to conditions: fibrinogen-A647 binding fluorescence, higher = more signal.
Assay [5] concerns the target Follistatin (Homo sapiens) (UniProt P19883). The experiment in a line: follistatin binders on small-molecule microarrays, primary screen, biochemical, small-molecule microarray, 635/667 nm fluorescence (AID 1132). As to conditions: FST binding, 635 nm fluorescence, higher = more signal.
The target in assay [6] is Fibroblast growth factor 2 (Homo sapiens) (UniProt P09038). Nature of the assay: FGF2 binders on small-molecule microarrays, primary screen, biochemical, small-molecule microarray, 635/667 nm fluorescence (AID 1133). The note with it: small-molecule microarray binding, FGF2, fluorescence 635/667; higher = more signal.
A short description of assay [7]: mitochondrial membrane potential change in A549 cells, profiling panel, cell-based, JC-1 fluorescence, basal, 24 h, 100 nL (AID 1138).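 Further: A549 lung adenocarcinoma cells under basal conditions with no added stimulus; test concentration not given here.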 The note with it: higher = more signal.
The next assay relates to Lefty1. The experiment in a line: Lefty1 binders on small-molecule microarrays, primary screen, biochemical, small-molecule microarray, 635/667 nm fluorescence (AID 1139). As to conditions: small-molecule microarray binding, fluorescence 635/667; higher = more signal.
The test system of assay [8] is wheat germ agglutinin (Triticum aestivum), Alexa647-labelled. Nature of the assay: wheat germ agglutinin binders on compound microarrays, profiling panel, artefact control for SMM control-protein annotation, biochemical, small-molecule microarray, 635/667 nm fluorescence (AID 1140).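 Further: score merges 667 nm feature emission with signal to noise over triplicate slides.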 As to conditions: WGA-A647 binding, 635 nm fluorescence, higher = more signal.
The target in assay [9] is Luciferin 4-monooxygenase (Photinus pyralis) (UniProt P08659). Nature of the assay: firefly luciferase enzyme inhibitors, primary screen, biochemical, luminescence, purified enzyme, 2006 set (AID 1141).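 Further: cell-free assay with purified firefly luciferase at 100 ng per well in PBS; test concentration not given here.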 As to conditions: SteadyGlo luminescence, 30 min, higher = more signal, called active from +8 up or from −8 down.
Assay [10] has as its system Wnt5a (protein binding on small-molecule microarray). Nature of the assay: Wnt5a binders on small-molecule microarray, primary screen, biophysical, 635/667 nm fluorescence (AID 1142).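 Further: fluorescence read at 667 nm with signal to noise per printed feature.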 The note with it: 635 nm fluorescence, higher = more signal.
Assay [11] in a line: cell viability in Huh7 cells, primary screen, cytotoxicity control for HCV replication inhibitor project, CellTiter-Glo luminescence, basal, 48 h (AID 1143).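 Further: Huh7 hepatoma cells carrying a hepatitis C replication reporter with no stimulus; test concentration not given here.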 The note with it: Huh7 HCV replicon, higher = more signal, called active from +8 up or from −8 down. On the technique in general: Cellular ATP, detected with luciferase, serves as a proxy for viable cell number.
A short description of assay [12]: P. aeruginosa biofilm formation inhibitors, primary screen, PAO1 strain, BacTiter-Glo luminescence, LB-PBS (AID 1144). As to conditions: 12 h, higher = more signal.
A short description of assay [13]: CREB reporter modulators without forskolin, primary screen, cell-based, PC12, CRE-LacZ reporter, unstimulated (AID 1145). The note with it: no forskolin, luminescence, 4.5 h, higher = more signal, called active from +8 up or from −8 down.
The nature of assay [14]: CREB reporter modulators under forskolin, primary screen, cell-based, PC12, CRE-LacZ reporter, forskolin-stimulated (AID 1146).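 Further: PC12 cells with 6xCRE LacZ reporter stimulated by forskolin 10 µM; beta-galactosidase reporter signal reflecting CREB driven transcription.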 As to conditions: luminescence, 4.5 h, higher = more signal, called active from +8 up or from −8 down.
Assay [15] deals with Streptavidin (Streptomyces avidinii) (UniProt P22629). Nature of the assay: streptavidin binders on small-molecule microarray, primary screen, artefact control for SMM compound annotation, biophysical, 635/667 nm fluorescence (AID 1147).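 Further: signal reflects streptavidin binding to arrayed compounds as a control protein.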 As to conditions: streptavidin binding, higher = more signal.
Assay [16] can be described thus: small-molecule binders of probe aInhba, primary screen, biochemical, small-molecule microarray, 635/667 nm fluorescence (AID 1148).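 Further: score merges 667nm spot fluorescence with signal-to-noise for antibody binding to printed compounds.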 The note with it: higher = more signal.
The target of assay [17] is Torsin-1A (Homo sapiens) (UniProt O14656). The experiment in a line: torsin A binders from cell lysate, primary screen, small-molecule microarray, wild-type, 635/667 nm (AID 1149). As to conditions: COS7 hTOR1A-WT lysate, 635 nm fluorescence, higher = more signal.
Assay [18] shares this target. The experiment in a line: small-molecule binders of mutant TOR1A in lysate, primary screen, cell lysate, small-molecule microarray, COS7 lysate, 635/667 nm fluorescence (AID 1150).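 Further: score pools 667 nm emission and signal to noise measuring lysate protein binding.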 The note with it: COS7 hTOR1A mutant lysate, 635 nm fluorescence, higher = more signal.
Assay [19] relates to Sonic hedgehog protein (Shh). Nature of the assay: small-molecule binders of Shh protein, primary screen, biochemical, small-molecule microarray, 635/667 nm fluorescence (AID 1151).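 Further: Shh protein binding to compounds spotted on small-molecule microarray slides; score combines spot fluorescence intensity with signal-to-noise across triplicate slides.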 As to conditions: small-molecule microarray binding, 635 nm fluorescence; higher = more signal.

Streptavidin (Streptomyces avidinii), sequence (P22629 whole entry, looked up): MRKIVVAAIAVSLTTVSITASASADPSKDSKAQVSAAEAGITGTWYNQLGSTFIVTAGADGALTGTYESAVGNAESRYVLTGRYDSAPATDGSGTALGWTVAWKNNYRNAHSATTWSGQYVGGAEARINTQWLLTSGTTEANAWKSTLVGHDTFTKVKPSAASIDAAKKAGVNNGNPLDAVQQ
Follistatin (Homo sapiens), sequence (P19883 whole entry, looked up): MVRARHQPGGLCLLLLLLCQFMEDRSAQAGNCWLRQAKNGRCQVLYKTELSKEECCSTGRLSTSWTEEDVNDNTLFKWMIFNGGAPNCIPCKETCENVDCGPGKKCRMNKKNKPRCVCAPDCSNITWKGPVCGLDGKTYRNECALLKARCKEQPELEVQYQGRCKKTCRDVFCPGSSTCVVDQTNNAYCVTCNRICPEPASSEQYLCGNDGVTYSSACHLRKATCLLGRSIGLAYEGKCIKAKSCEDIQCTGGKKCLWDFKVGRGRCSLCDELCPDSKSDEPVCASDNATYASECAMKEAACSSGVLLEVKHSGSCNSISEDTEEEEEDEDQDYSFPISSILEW
Torsin-1A (Homo sapiens), sequence (O14656 whole entry, looked up): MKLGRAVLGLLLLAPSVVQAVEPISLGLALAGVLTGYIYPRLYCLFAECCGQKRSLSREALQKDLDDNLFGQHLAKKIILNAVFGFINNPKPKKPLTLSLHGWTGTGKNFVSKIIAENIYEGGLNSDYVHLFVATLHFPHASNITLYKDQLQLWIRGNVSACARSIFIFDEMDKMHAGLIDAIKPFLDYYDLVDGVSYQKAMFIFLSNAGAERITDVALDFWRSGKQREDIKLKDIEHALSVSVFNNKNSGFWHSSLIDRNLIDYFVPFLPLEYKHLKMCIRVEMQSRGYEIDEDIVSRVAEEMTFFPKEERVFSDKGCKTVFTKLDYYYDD
Focal adhesion kinase 1 (Homo sapiens), sequence (Q05397 whole entry, looked up): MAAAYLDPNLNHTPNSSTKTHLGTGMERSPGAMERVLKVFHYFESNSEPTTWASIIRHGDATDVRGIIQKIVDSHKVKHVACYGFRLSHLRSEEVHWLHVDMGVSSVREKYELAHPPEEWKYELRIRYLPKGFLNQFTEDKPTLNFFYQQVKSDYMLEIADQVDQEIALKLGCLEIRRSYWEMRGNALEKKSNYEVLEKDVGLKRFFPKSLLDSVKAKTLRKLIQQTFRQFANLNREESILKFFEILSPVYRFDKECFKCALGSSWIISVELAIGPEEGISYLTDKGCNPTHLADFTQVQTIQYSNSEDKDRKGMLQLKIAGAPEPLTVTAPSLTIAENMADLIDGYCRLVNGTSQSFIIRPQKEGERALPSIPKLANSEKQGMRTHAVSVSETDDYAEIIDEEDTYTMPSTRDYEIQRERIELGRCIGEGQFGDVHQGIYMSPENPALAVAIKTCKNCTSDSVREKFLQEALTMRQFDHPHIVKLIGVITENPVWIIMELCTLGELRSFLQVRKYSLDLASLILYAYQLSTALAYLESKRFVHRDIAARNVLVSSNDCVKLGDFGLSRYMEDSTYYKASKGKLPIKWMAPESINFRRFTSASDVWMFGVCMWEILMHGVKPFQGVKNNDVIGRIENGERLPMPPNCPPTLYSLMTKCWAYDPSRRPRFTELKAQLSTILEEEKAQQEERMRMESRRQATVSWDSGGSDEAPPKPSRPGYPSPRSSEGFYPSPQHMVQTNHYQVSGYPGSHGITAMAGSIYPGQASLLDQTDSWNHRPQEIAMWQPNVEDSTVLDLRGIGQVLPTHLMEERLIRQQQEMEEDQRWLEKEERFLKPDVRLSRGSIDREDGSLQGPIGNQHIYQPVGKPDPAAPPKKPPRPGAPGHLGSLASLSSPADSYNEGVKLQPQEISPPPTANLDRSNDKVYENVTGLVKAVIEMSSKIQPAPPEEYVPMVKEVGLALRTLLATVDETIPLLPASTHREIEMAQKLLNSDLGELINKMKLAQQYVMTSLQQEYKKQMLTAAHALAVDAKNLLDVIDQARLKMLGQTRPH
Fibroblast growth factor 2 (Homo sapiens), sequence (P09038 whole entry, looked up): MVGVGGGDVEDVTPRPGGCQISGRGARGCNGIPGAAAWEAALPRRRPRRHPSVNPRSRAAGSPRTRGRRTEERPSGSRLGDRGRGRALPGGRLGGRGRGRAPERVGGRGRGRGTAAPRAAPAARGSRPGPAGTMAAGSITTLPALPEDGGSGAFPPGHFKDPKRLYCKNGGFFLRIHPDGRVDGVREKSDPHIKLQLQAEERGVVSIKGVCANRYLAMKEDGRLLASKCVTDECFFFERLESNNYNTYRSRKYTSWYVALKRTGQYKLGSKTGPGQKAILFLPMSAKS
Luciferin 4-monooxygenase (Photinus pyralis), sequence (P08659 whole entry, looked up): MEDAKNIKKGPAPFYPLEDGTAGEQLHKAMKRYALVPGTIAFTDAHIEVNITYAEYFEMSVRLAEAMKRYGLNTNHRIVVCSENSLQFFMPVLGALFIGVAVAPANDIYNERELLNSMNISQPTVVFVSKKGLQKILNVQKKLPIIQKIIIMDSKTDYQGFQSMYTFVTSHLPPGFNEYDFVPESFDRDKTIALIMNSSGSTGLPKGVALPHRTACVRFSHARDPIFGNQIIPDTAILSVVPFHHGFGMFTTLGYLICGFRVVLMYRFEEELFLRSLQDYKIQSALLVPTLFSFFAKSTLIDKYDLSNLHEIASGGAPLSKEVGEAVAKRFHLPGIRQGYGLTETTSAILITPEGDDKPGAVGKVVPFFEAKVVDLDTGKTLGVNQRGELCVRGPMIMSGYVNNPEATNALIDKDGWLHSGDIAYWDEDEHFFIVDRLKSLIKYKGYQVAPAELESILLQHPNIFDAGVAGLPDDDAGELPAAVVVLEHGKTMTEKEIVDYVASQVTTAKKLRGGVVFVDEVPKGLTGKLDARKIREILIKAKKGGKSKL

Regarding `Cc1ccc(S(=O)(=O)N[C@H]2COC(=O)CC=C[C@H](C)[C@@H](NS(=O)(=O)c3ccc(C)cc3)COC(=O)CC=C[C@@H]2C)cc1`, the composite z-score was -0.308 in assay [1]; 0.42 in assay [2]; 0.106 in assay [3]; 0.129 in assay [4]; 0.471 in assay [5]; 0.647 in [6]. Besides, the composite z-score in the assay with Lefty1 is 0.556; in assay [8] it was 0.0337; in assay [10] it was -0.11; in assay [15], 1.17; in assay [16], -0.0645; in the assay with Torsin-1A (Homo sapiens) [17], 0.649. For the same compound, the composite z-score was found to be 0.741 with Torsin-1A (Homo sapiens) [18] and 0.483 in assay [19]. In addition, the z-score in assay [7] was -0.617; in assay [9], 0.846 (inactive); in assay [11], -0.591 (inactive); in assay [12] it was -0.681 (inactive); in assay [13] it was -0.008 (inactive); in assay [14], 0.556 (inactive).

For the compound `COC(=O)CC=C[C@@H](C)[C@@H](C=NO[C@H](C)c1cn([C@H](CO)Cc2ccccc2)nn1)OC`, the composite z-score in assay [1] is 3.43; in [2], 0.544; in [3] it was -0.144; in assay [4] it was 0.236; in assay [5], 0.517; in assay [6], 0.827. Moreover, the composite z-score was 0.71 with Lefty1; 0.268 in assay [8]; 0.247 in assay [10]; 0.21 in [15]; -0.128 in assay [16]; 1.09 with Torsin-1A (Homo sapiens) [17]. In addition, the composite z-score in the assay with Torsin-1A (Homo sapiens) [18] amounted to 1.78; in assay [19] it was 1.08. Also, the z-score in [7] is -0.826; in [9], -0.165 (inactive); in [11] it was -0.742 (inactive); in assay [12] it was 0.226 (inactive); in [13], 0.359 (inactive); in [14], 0.303 (inactive).

Regarding `O=C1C[C@@H](O)[C@@H](O)[C@@H]2[C@@H]3C(=O)N(C[C@@H]4CCCO4)C(=O)[C@@H]3CC[C@H]12`, the composite z-score in assay [1] was 0.284; in [2] it was 0.569; in assay [3] it was -0.266; in [4] it was 0.684; in [5] it was 0.236; in assay [6], 0.538. Also, the composite z-score in the assay with Lefty1 was 0.548; in [8] it was 0.085; in assay [10], 0.288; in assay [15] it was 0.168; in assay [16], -0.128; in the assay with Torsin-1A (Homo sapiens) [17], 0.34. Also, the results for the composite z-score (in the assay with Torsin-1A (Homo sapiens) [18]; in [19]) were 0.068 and 0.46, respectively. The z-score is 0.991 in [7]; -0.635 (inactive) in assay [9]; 0.114 (inactive) in assay [11]; 0.54 (inactive) in [12]; 0.517 (inactive) in assay [13]; -0.105 (inactive) in assay [14].

`CCOC(=O)[C@H](Cc1ccccc1)NC(=O)CCC1CC(OC(=O)NCc2cccc3ccccc23)CC2(CCCC(COC(=O)NCc3ccccc3)O2)O1` (stereo not given in full): the composite z-score in assay [1] was -0.198; in [2] it was 0.3; in [3], 0.172; in assay [4] it was 0.0039; in [5] it was 0.449; in assay [6], 0.348. Moreover, the composite z-score is 0.401 with Lefty1; -0.0623 in assay [8]; 0.0636 in assay [10]; 0.376 in assay [15]; -0.0259 in assay [16]; -0.347 in the assay with Torsin-1A (Homo sapiens) [17]. For the same compound, the composite z-score with Torsin-1A (Homo sapiens) [18] is 0.0167; in assay [19] it was 0.58. Further, the z-score in [7] is -0.133; in assay [9], 0.877 (inactive); in assay [11], -5.15 (inactive); in assay [12] it was -1.29 (inactive); in [13], -0.977 (inactive); in assay [14], 2.01 (inactive).

Consider `CCCCC#C[C@@H]1C=C[C@H](Oc2ccc(C(=O)OC)cc2)[C@@H](COC(=O)OCC)O1`, for which the composite z-score was 0.516 in assay [1]; 0.459 in [2]; -0.0377 in assay [3]; 0.531 in assay [4]; 0.974 in assay [5]; 0.585 in assay [6]. In addition, the composite z-score with Lefty1 is 0.309; in assay [8], 0.276; in assay [10], 0.769; in assay [15], 0.25; in assay [16] it was -0.128; with Torsin-1A (Homo sapiens) [17], 0.346. Besides, the composite z-score came to 0.358 in the assay with Torsin-1A (Homo sapiens) [18] and 1.12 in assay [19]. Further, the z-score in [7] is -0.896; in assay [9], -3.64 (inactive); in [11] it was -4.3 (inactive); in [12], 0.0612 (inactive); in assay [13], 0.291 (inactive); in assay [14], 1.13 (inactive).
